# Laboratory results reported in PubChem BioAssay AID1851 (National Center for Advancing Translational Sciences (NCATS), 2009).
# “And” between values parts separate entries of the source, which are not always exact repeats. Equal entries are not always repeated. Screen size: about 16,000 compounds; about 5,700 (36%) were called active. Roughly 24% stayed inconclusive and do not appear here. Some of the results follow. A number with no mark means an inactive call. Calls follow the shape of the dose curve; as a rule, active = well fitted curve in the direction sought with a large enough effect; inconclusive = small, poorly fitted or top-dose-only effect, or effect the other way; inactive = no such curve, though single readings can be large or run the other way.
# Target: Cytochrome P450 1A2 (Homo sapiens) (UniProt P05177)
# Test: Cytochrome panel assay with activity outcomes
# Conditions: recombinant CYP, pro-luciferin dealkylation, luminescence, p450-cyp1a2; series mostly up to 57.1 µM
# % is scaled to controls: 0 for no effect and ±100 for the full control effect.
# Cytochrome P450 1A2 (Homo sapiens), sequence (P05177 whole entry, looked up): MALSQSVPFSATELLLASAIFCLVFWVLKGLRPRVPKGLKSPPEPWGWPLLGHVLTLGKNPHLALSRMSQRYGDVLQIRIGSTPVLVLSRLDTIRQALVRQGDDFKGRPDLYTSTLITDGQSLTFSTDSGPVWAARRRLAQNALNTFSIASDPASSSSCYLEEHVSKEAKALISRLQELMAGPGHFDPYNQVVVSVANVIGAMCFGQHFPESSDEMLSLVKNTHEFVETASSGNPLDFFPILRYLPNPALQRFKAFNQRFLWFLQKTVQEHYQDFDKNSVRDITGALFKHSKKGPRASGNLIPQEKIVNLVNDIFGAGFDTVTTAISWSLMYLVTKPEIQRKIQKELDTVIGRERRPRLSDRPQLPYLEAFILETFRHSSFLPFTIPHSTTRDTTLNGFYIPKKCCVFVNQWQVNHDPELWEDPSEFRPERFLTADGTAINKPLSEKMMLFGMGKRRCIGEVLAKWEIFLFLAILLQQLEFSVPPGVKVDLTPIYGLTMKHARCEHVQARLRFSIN
Compound,"activity, negative = inhibition",AC50
CCCC(=O)Nc1nnc(CCN2CCCCC2)s1,,inactive
Cn1c(=O)c2[nH]c(CS(=O)(=O)Cc3nc4c([nH]3)c(=O)n(C)c(=O)n4C)nc2n(C)c1=O,-21.1% [at 2.29 µM],
CCCCCCC(C)n1cc(C(C)=O)c(=O)[nH]c1=O (centres undefined),,inactive
FC(F)(F)c1cc(-c2ccco2)nc(NCc2cccs2)n1,,0.158 µM (active)
COC(=O)[C@H](N)Cc1ccc(Cl)cc1,,3.16 µM (active)
O=C(Nc1c(C(=O)N2CCCCC2)cnn1-c1ccccc1)c1ccco1,,inactive
CON(C)C(=O)c1nnc2c(n1)[nH]c1ccccc12,1.4% [at 11.4 µM],
O=[N+]([O-])c1cccnc1N1CCCCC1,,5.01 µM (active)
COc1cc(-c2nnc(-c3ccc(N4CCOCC4)cc3)o2)cc(OC)c1OC,,inactive
Cc1c(C)c(C)c(CC2(C)CSC2)c(CC2(C)CSC2)c1C,-16.1% [at 11.4 µM],
COCCCNC(=O)CN(c1ccc(OC)cc1)S(=O)(=O)c1ccc(NC(C)=O)cc1,,inactive
NC(=O)c1cc[n+](CC2=C(C(=O)O)N3C(=O)[C@@H](NC(=O)[C@H](c4ccccc4)S(=O)(=O)[O-])[C@@H]3SC2)cc1,,inactive
CCC(=O)NC(=S)Nc1ccc(S(=O)(=O)NC(C)=O)cc1,,inactive
Nc1ccccc1CCCC(=O)O,4.62% [at 11.4 µM],
Cc1ccc2[nH]c(=O)c(NC(N)=S)nc2c1,,4.47 µM (active)
CC(C)COP(=O)(c1ccc(N(C)C)cc1)C(O)c1ccccc1F (centres undefined),,inactive
O=S(=O)(c1cccc(-c2nnc(-c3ccc(Br)cc3)o2)c1)N1CCCCCC1,,14.1 µM (active)
S=c1nc(-c2ccccc2)oc2c1CCCC2,,0.562 µM (active)
c1cncc(-c2nc(N3CCNCC3)c3ccccc3n2)c1,,2.51 µM (active)
CC1=NN(c2ccccc2)C(=O)C1,,12.6 µM (active)
OCc1ccc(-c2nn(Cc3ccccc3)c3ccccc23)o1,,1.58 µM (active)
CC[C@]1(O)C[C@H]2CN(CCc3c([nH]c4ccccc34)[C@](C(=O)OC)(c3cc4c(cc3OC)N(C=O)[C@H]3[C@@](O)(C(=O)OC)[C@H](OC(C)=O)[C@@]5(CC)C=CCN6CC[C@]43[C@H]65)C2)C1,,inactive
O=C1[C@H]2[C@H]3[C@H](O)[C@H](O)C/C(=N/OCc4ccccc4)[C@H]3CC[C@@H]2C(=O)N1Cc1ccc2c(c1)OCO2,-4.06% [at 11.4 µM],
CN(C)c1ncc2nc(-c3ccc(Cl)cc3)c(=O)n(Cc3ccc(F)cc3)c2n1,,5.01 µM (active)

Compound,"activity, negative = inhibition",AC50
OC(COc1ccc(OCC(O)CN2CCCCCC2)cc1)CN1CCCCCC1 (centres undefined),,inactive
COc1ccc(NC(=O)N2CCC3(CC2)CCN(C(=O)c2cccn2C)CC3)cc1,,inactive
Cc1ccc(S(=O)(=O)n2ccc(-c3cccc(OCc4c(F)cccc4Cl)c3)n2)cc1,,inactive
COc1ccc(NC(=O)c2cc(-c3ccccc3Cl)no2)cc1,,2.24 µM (active)
CO[C@H]1COC(=O)CCC[C@@H](C)[C@H](OC)COC(=O)[C@@H](C)NC(=O)C/C=C\[C@@H]1C,3.63% [at 11.4 µM],
Cc1ncc(COP(=O)(O)O)c(C)c1O,-20.3% [at 11.4 µM],
N#CC1=C(SCC(N)=O)NC2=C(C(=O)c3ccccc32)C1c1ccc(Cl)cc1 (centres undefined),,0.631 µM (active)
Cc1cc2c(nc1C)CCCN2CC(O)CN1CCCc2nc(C)c(C)cc21,-4.54% [at 11.4 µM],
CCOC(=O)CSc1cc(CS(=O)c2ccc(Cl)cc2)nc(-c2ccccc2)n1 (centres undefined),,10 µM (active)
COCC(=O)N1CCC2(CCCN(c3ccncc3)C2)CC1,,inactive
CC(C)=CCC/C(C)=C/CO/N=C1/C[C@@H](O)[C@@H](O)[C@@H]2[C@@H]3C(=O)N(Cc4ccccc4)C(=O)[C@H]3CC[C@@H]12,4.86% [at 11.4 µM],
COC(=O)[C@@H]1CC[C@H](C)[C@@H](c2ccc(C)cc2)N1C(=O)c1ccc(/C=N\O[C@@H]2O[C@H](COC(C)=O)[C@H](OC(C)=O)[C@H](OC(C)=O)[C@H]2OC(C)=O)cc1,-1.33% [at 11.4 µM],
O=C(c1cccc(F)c1)N1CCC2(CC1)CN(c1ccc(-c3ccccc3)cc1)C2,,inactive
COc1ccc(C(=O)N2CCC3(CCCN(Cc4ccncc4)C3)CC2)cc1,,inactive
Cc1nc2ncnn2c(C)c1CCC(=O)NCc1ccco1,,inactive
CCCc1nnc(NC(=O)CN2C(=O)C3C4C=CC(C4)C3C2=O)s1 (centres undefined),,inactive
CCOC(=O)[C@H](CCc1ccccc1)N[C@@H](C)C(=O)N1CCC[C@H]1C(=O)O,-6.41% [at 25.6 µM],
CC(Oc1ccccc1)c1ccnn1S(=O)(=O)c1ccccc1 (centres undefined),,25.1 µM (active)
NCCSSCCN,,inactive
S=C(NCc1ccco1)N1CCN(C(c2ccccc2)c2ccccc2)CC1,,inactive
C[C@@H]1CCC[C@H](C)N1,0.154% [at 25.6 µM],
CCOC(=O)c1oc2ccccc2c1NC(=O)c1ccc(S(=O)(=O)N(C)C)cc1,,12.6 µM (active)
C[N+](C)(C)CCCSc1nc2ccccc2[nH]1,-15.1% [at 11.4 µM],
CSc1nc(-c2ccc(C)cc2)nc(C(Cl)Cl)n1,,1.41 µM (active)

Compound,"activity, negative = inhibition",AC50
CC(Oc1ccc(-c2ccccc2)c(F)c1)c1ccn(S(=O)(=O)c2ccc(Cl)cc2)n1 (centres undefined),,inactive
COc1ccc(C(=O)Nc2nc3c(s2)Cc2cc(OC)ccc2-3)cc1,,4.47 µM (active)
CSc1nc2ccccc2cc1/C=C(\C#N)c1ccc(Cl)cc1Cl,,1.78 µM (active)
COc1cc(C=O)ccc1OCCCOc1ccccc1C(=O)O,,inactive
O=C(NCC(c1cccs1)N1CCOCC1)c1ccco1 (centres undefined),,inactive
CS(=O)(=O)N1CCC2(CC1)CN(C(=O)Nc1cccc(C#N)c1)C2,,inactive
Cc1ccc2[nH]c3c(N4CCc5ccccc5C4)ncnc3c2c1,,1.58 µM (active)
CCOC(=O)N/N=C/c1ccc(F)cc1,,11.2 µM (active)
Cc1nc(-c2c(C(F)(F)F)noc2-c2ccc(O)cc2O)cs1,,12.6 µM (active)
CS/C(N)=N/N=C/c1ccc([N+](=O)[O-])cc1,,14.1 µM (active)
NCS(=O)(=O)O,-5.62% [at 2.29 µM],
COc1ccc(NC(=O)CCSc2cc(C)c3ccccc3n2)cc1,,7.08 µM (active)
COc1ccc2[nH]c3c(c2c1)CN(C)CC3,,12.6 µM (active)
O=C(CN1CCCC1)N/N=C/c1ccc(-c2cccc(Cl)c2)o1,,8.91 µM (active)
COC(=O)[C@H](CCSC)NC(=O)C/C=C\[C@@H](C)[C@@H](CO)OC,-1.07% [at 11.4 µM],
CCOC(=O)c1c(C(C)(C)C)oc2ccc(O)cc12,,0.251 µM (active)
C=CCn1c(NCc2ccccc2)nc2ccccc21,,10 µM (active)
CC1=NN(c2ccccc2)C(=O)/C1=C\N1CC(C)OC(C)C1 (centres undefined),,inactive
c1ccc(CNc2ccnc(-c3cccnc3)n2)cc1,,0.251 µM (active)
Nc1cc(S(=O)(=O)O)cc2ccc(S(=O)(=O)O)cc12,-18.1% [at 2.29 µM],
COC(=O)c1ccc(Oc2coc3cc(OCc4cnn(-c5ccccc5)c4)ccc3c2=O)cc1,,inactive
O=C1CSC(c2ccccn2)N1c1ccc(Cl)c(Cl)c1 (centres undefined),,10 µM (active)
COc1cccc(CNC(=O)C2CCN(S(=O)(=O)N3CCCCC3)CC2)c1,,inactive
COc1ccc(O[C@H]2C=C[C@@H](c3ccccc3)O[C@H]2COC(=O)CC/C(C)=N\O[C@@H](C)CN2CCCc3nc(C)c(C)cc32)cc1,2.58% [at 11.4 µM],

Compound,"activity, negative = inhibition",AC50
Cc1cc(=O)oc(C)c1C(=O)NCc1ccccc1,,inactive
CC1(C)O[C@H]2[C@@H](O1)[C@@H](On1nnc3ccc(Cl)cc31)O[C@@H]2[C@@H]1COC(C)(C)O1,-10.9% [at 2.29 µM],
Cc1cc(C(F)(F)F)n2nc(-c3cnn(C)c3C(F)(F)F)cc2n1,,1.12 µM (active)
Cc1ccc(C(=O)NC(=S)Nc2cc(-c3nc4ccccc4s3)ccc2C)cc1,,inactive
O=C(Nc1ccc(Cl)cc1)N1CCc2[nH]c3ccccc3c2C1,,3.55 µM (active)
COc1ccc(CCNc2nc(-c3cccnc3)cs2)cc1OC,,0.355 µM (active)
CCOc1ccc(N(CCC#N)S(=O)(=O)c2ccc(OC)cc2)cc1,,inactive
COc1ccc(N2C(=O)NC(NC(=O)c3ccncc3)(C(F)(F)F)C2=O)cc1 (centres undefined),,inactive
COCCn1c(=O)c(C)nc2cnc(N3CCNCC3)nc21,,10 µM (active)
COc1ccc(C(=O)NC2CCN(C(=S)Nc3cccc(C)c3)CC2)cc1,,inactive
CCCOc1ccc(C2C(=O)N(C3CCCCC3)CC(=O)N2C2CC2)cc1OC (centres undefined),,inactive
CN(C)C(=C(C#N)C#N)N1CCN(c2ccc(Cl)c(Cl)c2)CC1,,25.1 µM (active)
CC(=O)[C@@H]1[C@@H]2C(=O)N(C3CCCCC3)C(=O)[C@@H]2C2c3ccccc3C=CN21 (some centres undefined),,15.8 µM (active)
CC(C)=NO[C@@H](C)c1cn([C@H](CO)Cc2ccccc2)nn1,-7.23% [at 11.4 µM] and -1.97% [at 11.4 µM],
CC1=NN(c2ccc(S(=O)(=O)O)cc2)C(=O)/C1=C\c1ccc(Cl)cc1,-8.89% [at 2.29 µM],
COc1cc(N)c(Cl)cc1C(=O)CCC1CCN(CCNS(C)(=O)=O)CC1,,inactive
COc1cc(/C=N/NC(=O)c2ccncc2)ccc1OC(=O)c1ccc([N+](=O)[O-])cc1,,inactive
c1cncc(-c2ccc3ncnc(NCCN4CCOCC4)c3c2)c1,,1 µM (active)
CN(CCCNC(=O)C1CCC(=O)N1Cc1ccccc1Cl)c1ccccc1 (centres undefined),,inactive
CO[C@]1(NC(=O)C2SC(=C(C(N)=O)C(=O)O)S2)C(=O)N2C(C(=O)O)=C(CSc3nnnn3C)CS[C@H]21 (some centres undefined),-10.6% [at 25.6 µM],
COc1cc2c3cc1Oc1c(OC)c(OC)cc4c1[C@@H](Cc1ccc(O)c(c1)Oc1ccc(cc1)C[C@@H]3N(C)CC2)CN(C)C4,-11.1% [at 11.4 µM],
COc1cccc(-c2cncnc2NCCc2cnc[nH]2)c1,,0.398 µM (active)
